The record followed here is PubChem BioAssay.

In the assay the target is Pro-neuregulin-1, membrane-bound isoform (Homo sapiens) (UniProt Q02297). The assay is described as follows: NRG1 binders on small-molecule microarrays, primary screen, psychiatric disease protein project, biochemical, small-molecule microarray, fluorescence 635/667 (AID 1075).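 Note: score combines 667 nm spot fluorescence with signal to noise.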 The settings on record: NRG1 binding, 635 nm fluorescence, higher = more signal.
Sequence of Pro-neuregulin-1, membrane-bound isoform (Homo sapiens) (Q02297 whole entry, looked up, canonical isoform): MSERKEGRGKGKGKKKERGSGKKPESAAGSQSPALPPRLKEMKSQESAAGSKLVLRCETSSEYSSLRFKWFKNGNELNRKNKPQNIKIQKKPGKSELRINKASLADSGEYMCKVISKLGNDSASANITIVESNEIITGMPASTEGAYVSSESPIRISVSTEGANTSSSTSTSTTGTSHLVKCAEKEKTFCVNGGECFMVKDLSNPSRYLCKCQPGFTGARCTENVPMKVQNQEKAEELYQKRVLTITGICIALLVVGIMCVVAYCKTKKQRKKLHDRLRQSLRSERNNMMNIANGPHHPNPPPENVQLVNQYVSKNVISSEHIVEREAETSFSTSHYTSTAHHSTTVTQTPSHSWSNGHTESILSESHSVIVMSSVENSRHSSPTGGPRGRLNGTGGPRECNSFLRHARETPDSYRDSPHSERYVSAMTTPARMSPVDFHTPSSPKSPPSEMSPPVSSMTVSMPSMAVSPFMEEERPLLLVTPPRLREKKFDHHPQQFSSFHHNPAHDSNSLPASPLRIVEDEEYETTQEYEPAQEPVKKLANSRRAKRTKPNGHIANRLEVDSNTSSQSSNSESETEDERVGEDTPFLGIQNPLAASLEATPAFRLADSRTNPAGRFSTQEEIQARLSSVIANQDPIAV
The compound `CC(=O)c1ccc(C(O)C2C=CC3C(=O)NC(=O)C3N2Nc2ccc(Cl)cc2Cl)cc1` (stereo not given) returned a composite z-score of 1.72.

In the case of `C=CCC(OC(C)=O)[C@@H]1[C@@H](N(Cc2cccc3ccccc23)C(=O)c2ccc(C)cc2)c2cc(OCCCO)ccc2N1C(=O)c1ccc2ccccc2n1` (stereo not given in full), the composite z-score is -0.157. On to `COC(=O)[C@@H]1N=C(c2ccc(OCCCO)cc2)O[C@@H]1c1ccccc1CN=[N+]=[N-]`, for which the composite z-score is 1.21.

`COc1ccc([Si](C)(C)[C@@H]2[C@@H](CCO)O[C@]3(C(=O)N(Cc4ccccc4)c4ccc(N5C(=O)c6ccccc6Oc6ccccc65)cc43)[C@H]2C)cc1` yielded a composite z-score of 0.992. `COC(=O)[C@@]1(Cc2ccc(F)cc2)[C@H]2c3cc(C(=O)N(C)C)n(CCO)c3C[C@H]2CN1C(=O)c1ccccc1`: the composite z-score stood at 2.16. Compound `CC(C)(C)N1CC=CC23O[C@@H]4/C=C\CCCOC(=O)C4[C@H]2C(=O)N(CCCCCCO)[C@@H]3C1=O` (stereo not given in full) registered a composite z-score of 1.1. With `C=C(CCCC)C(=O)CC[C@H](OC(C)=O)c1ccccc1OCCO` the figure was 0.898. `COCCOC(=O)N1C(=O)[C@@]2(c3cc(C#CCC(C(=O)OC)C(=O)OC)ccc31)[C@H](C(=O)N1CCc3cc(OC)c(OC)cc3C1)[C@H]1C(=O)O[C@H](c3ccccc3)[C@H](c3ccccc3)N1[C@@H]2c1ccc(O)cc1` displayed a composite z-score of 0.729. `O=C(NCCO)C1=C[C@H](Oc2ccccc2I)[C@@H](O)[C@H](NCc2ccc(F)cc2)C1` yielded a composite z-score of -0.835. As to `C=CCC(OC(C)=O)[C@@H]1[C@@H](N(Cc2cccc3ccccc23)C(=O)c2ccc(-c3ccccc3)cc2)c2cc(OCCCO)ccc2N1C(=O)c1ccc2ccccc2n1` (stereo not given in full), the composite z-score came to 0.298.
